# Data published in the supplement of paper PMC4894684.
# Counter-ions that a name gives are not always drawn. ± gives the standard deviation of the averaged measurements.
# Test system: Toxoplasma gondii RH (in HFF)
# Test: parasite growth relative to the screen mean (all compounds = 100%); higher = less inhibition of parasite growth
# Details: 5 µM; 72 h; oxygen 21 %
# Method in brief: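 Growth values are relative to the mean of the whole screen and averaged over duplicate screens, with all compounds together set to 100%. Parasites (RH β-Gal–GFP Toxoplasma, MOI 1:5) were added within 2 h of pinning compounds at 5 µM final onto confluent human foreskin fibroblasts and grown 72 h at 21% O2. Parasite number came from CPRG β-Gal readings against in-plate standard curves.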
row,SMILES,parasite growth
1,CCC(C)(C)C(=O)O[C@H]1C[C@@H](C)C=C2C=C[C@H](C)[C@H](CC[C@@H]3C[C@@H](O)CC(=O)O3)[C@H]21 [Simvastatin],110 ± 18%
2,Oc1ccc(Nc2nc(-c3ccc(Cl)cc3)cs2)cc1,26.9 ± 8%
3,CNc1cc(OC)c(C(=O)NC2CCN(Cc3ccccc3)C2C)cc1Cl (stereo not given) [Nemonapride],95.4 ± 2.2%
4,Cc1nc2c(O)cccc2c(=O)[nH]1,122 ± 24%
5,O=C(O)c1ccccc1Nc1cccc(OCc2ccc3ccccc3n2)c1 [SR 2640 hydrochloride],135 ± 9.3%
6,O=c1[nH]c2cc(C(F)(F)F)c(N3CCOCC3)cc2n(CP(=O)(O)O)c1=O,118 ± 4%
7,CC(=N)NCc1cccc(CN)c1 [1400W dihydrochloride],74 ± 48%
8,COc1cc2ncn(-c3cc(OCc4ccccc4C(F)(F)F)c(C(N)=O)s3)c2cc1OC,93.1 ± 20%
9,O=C1CCc2c(ccc3ccccc23)O1 [Splitomicin],149 ± 2.2%
10,N=C(N)SCCc1c[nH]cn1 [Imetit dihydrobromide],91.9 ± 21%
11,OC(c1ccccc1)C1CCN(CCc2ccccc2)CC1 (stereo not given),70.7 ± 12%
12,Nc1ncnc2c1ncn2C1CCCO1 (stereo not given),70.4 ± 16%
13,O=C(/C=C/c1ccc(O)c(O)c1)OCCc1ccccc1 [Caffeic acid phenethyl ester],105 ± 73%
14,CCN(CC)CCCCC1CCN(CC(=O)N2c3ccccc3C(=O)Nc3cccnc32)CC1,141 ± 17%
15,N#Cc1ccc(NCCNCC(=O)N2CCC[C@H]2C#N)nc1 [NVP DPP 728 dihydrochloride],81.5 ± 3.9%
16,C[S+]([O-])c1ccc(-c2nc(-c3ccc(F)cc3)c(-c3ccncc3)[nH]2)cc1 (stereo not given),8.46 ± 12%
17,CN=c1nc(-c2ccccc2)n(-c2ccccc2)s1,127 ± 29%
18,C[C@@H]1CN(CCCn2c3ccccc3c3ccccc32)C[C@H](C)N1 [Rimcazole dihydrochloride],31.8 ± 4.5%
19,Nc1c2c(nc3ccccc13)CCCC2 [Tacrine hydrochloride],130 ± 27%
20,COCCOC(=O)C1=C(C)NC(C)=C(C(=O)OC(C)C)C1c1cccc([N+](=O)[O-])c1 (stereo not given) [Nimodipine],117 ± 13%
21,O=S(=O)(c1cccc2c(Cl)cccc12)N1CCCNCC1 [ML 9 hydrochloride],122 ± 19%
22,COc1ccc(-c2oc3cc(OC)ccc3c2C(=O)c2ccc(C#N)cc2)cc1,81.1 ± 22%
23,O=C(c1ccc(F)cc1)C1CCN(CCn2c(=O)[nH]c3ccccc3c2=O)CC1 [Ketanserin tartrate],183 ± 33%
24,CCC(=O)O[C@]1(C(=O)SCF)[C@H](C)C[C@H]2[C@@H]3C[C@H](F)C4=CC(=O)C=C[C@]4(C)[C@@]3(F)[C@@H](O)C[C@@]21C [Fluticasone propionate],59.2 ± 34%
25,"Nc1nc2c(nc(Br)n2[C@@H]2O[C@@H]3COP(=O)(O)O[C@H]3[C@H]2O)c(=O)[nH]1 [8-Bromo-cGMP, sodium salt]",133 ± 26%
